Source: PubChem BioAssay AID632 (National Center for Advancing Translational Sciences (NCATS), 2007)
Some of the results follow. The source made the active and inactive calls.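 Rule for the calls: active = compound lowering the Hsp90 and TPR2A binding signal, whether or not the linker counterscreen also flagged it as an artifact; inactive = the rest.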

System: Hsp90 C-terminal peptide / TPR2A co-chaperone interaction
Assay: Confirmation Concentration-Response Assay and Counterscreen for Disrupters of an Hsp90 Co-Chaperone Interaction
Details: AlphaScreen TPR2A-His6 / biotin-Hsp90 peptide binding; at 46 µM (top of the series) unless noted
Source text: NIH Chemical Genomics Center [NCGC] NIH Molecular Libraries Screening Centers Network [MLSCN] MLSCN Grant: X01 MH077625-01 NCGC Assay Overview: Hsp90 (heat shock protein 90) is the essential molecular chaperone and it accounts for 1-2% of all cytosolic proteins and is critical for the activity of diverse cellular proteins that are involved in a variety of cellular processes, including development, cell cycle, and steroid hormone signaling. Its client proteins include signaling kinases such as IGF1R, Akt, v-Src, Raf-1; regulators of cell survival such as Bcr-Abl; and transcription factors such as mutated p53, estrogen and progesterone receptors. Hsp90 has emerged as an important target for cancer treatment due to its essential role in maintaining transformation and regulating the function of oncogenic signaling proteins. The in vivo function of Hsp90 is regulated by the binding and hydrolysis of ATP at its N-terminal. Geldanamycin binds to ATP site and inhibit Hsp90 function. Geldanamycin and its analogues are under clinical trials in cancer patients. […] This domain contains the binding site for tetratricopeptide repeat (TPR) domains on HOP (Hsp Organizing Protein). TPR is a structural motif used by a significant number of cochaperones by which the in vivo function of Hsp90 is regulated. TPR2A on HOP binds specifically to MEEVD motif of the C-terminal of Hsp90. […]
NCGC Assay Protocol Summary: The assay was performed to confirm activity from an initial qHTS screen, and to counterscreen for alpha screen platform artifacts. All samples were reordered, as powders when available, and sample material was evaluated for impurities and/or incorrect molecular mass at NCGC. […] Plates were read on EnVision (PerkinElmer, Boston, MA).TPR2A-His6 was produced using a bacteria expression system and purified using a well developed method (Ghosh et al., 2000). […] TPR2A-His6 binding to biotin-Hsp90 will bring streptavidin donor beads and nickel chelate acceptor beads (PerkinElmer) together and can be measured by Alpha reading by EnVision (PerkinElmer). […]

Compound | activity, negative = inhibition
CCOC(=O)c1c(NC(=O)CSc2nnc(Cc3csc(N)n3)n2C)sc(C)c1C | -99.5% [alpha-screen platform artifact] (active)
Cc1nnc2[nH]c(=O)n(C)c(=O)c2n1 | 5.91% [at 40 µM] (inactive)
Oc1c(C(c2ccccn2)N2CCOCC2)ccc2cccnc12 (stereo not drawn) | -99.8% [alpha-screen platform artifact] (active)
